Only some compounds are listed: those with a hit (about 4.1% of all), similar ones and a draw of the others.
FMDV inh – antivirals against foot and mouth disease virus; Potency, µM (doses to about 57.9 µM), most hits filed as inhibitors; AID 1159524; 410,000 compounds, 1.2% hits; FMDV antiviral cell-based qHTS; calls by dose curve; tested in HEK293T cells; note: read-out not given here; nearly all actives have a fitted effect of over 45% in size
AMA1 RON2 block – AMA1-RON2 (P. falciparum) interaction inhibition | AlphaScreen AMA1-biotinylated RON2 peptide binding | AID 720542 | 360,000 compounds, 0.2% hits | Potency, µM (doses to about 58.2 µM), hits mostly inhibitors; note: nearly all actives have a fitted effect of over 45% in size
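AMA1 (3D7) with his tag at 25 nM final met compounds first, then biotinylated RON2 peptide at 25 nM; detection used donor plus acceptor beads, 10 µg/mL apiece, read by AlphaScreen after 30 min at room temperature.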
Sm TGR block – inhibitors of Schistosoma mansoni thioredoxin glutathione reductase. Q962Y6. purified TGR, DTNB reduction, TNB absorbance 405 nm. Potency, µM (highest dose often 114 µM), hits mostly inhibitors. 360,000 compounds, 3% hits; note: nearly all actives have a fitted effect of over 60% in size
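First, TGR (20 nM dispensed) and NADPH were mixed with compound. Second, a 15 min room-temperature incubation followed. Third, further NADPH and then DTNB were added to start the reaction. Finally, TNB absorbance was monitored kinetically.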
AmpC inh detg – blocks E. coli AmpC beta-lactamase in detergent assay | P00811 | AmpC hydrolysis of nitrocefin, absorbance 480 nm, 0.01% Triton | Potency, µM (top dose mostly 114 µM), hits mostly inhibitors | 370,000 compounds, 0.041% hits | AID 485294; note: nearly all actives have a fitted effect of over 25% in size
Target sequence (P00811 whole entry, looked up): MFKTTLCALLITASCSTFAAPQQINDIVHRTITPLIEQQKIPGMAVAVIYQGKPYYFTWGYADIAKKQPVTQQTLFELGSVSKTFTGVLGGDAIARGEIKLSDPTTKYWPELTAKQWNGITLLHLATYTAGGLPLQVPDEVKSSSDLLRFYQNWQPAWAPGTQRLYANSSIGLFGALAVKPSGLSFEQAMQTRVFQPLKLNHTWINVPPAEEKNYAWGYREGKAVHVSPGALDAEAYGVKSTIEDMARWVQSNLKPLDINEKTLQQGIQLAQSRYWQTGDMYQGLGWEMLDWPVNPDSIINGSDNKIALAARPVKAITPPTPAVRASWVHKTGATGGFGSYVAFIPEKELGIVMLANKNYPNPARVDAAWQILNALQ
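20 mM phosphate pH 7.0 + 0.01% (detergent screen) or 0.0001% Triton X-100; 5.3 nM AmpC reagent; cpd preinc 15 min RT; nitrocefin (800 uM stock) to start; A480 q20 s × 4 min; Activity was normalised to no-enzyme and no-compound control wells.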
AmpC no deterg – AmpC beta-lactamase inhibition without detergent. P00811. AmpC nitrocefin hydrolysis, absorbance 480 nm, 0.0001% Triton. Potency, µM (titrated, usually from 57.1 µM), hits mostly inhibitors. 330,000 compounds, 0.52% hits; note: nearly all actives have a fitted effect of over 20% in size
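20 mM phosphate pH 7.0 + 0.01% (detergent screen) or 0.0001% Triton X-100; 5.3 nM AmpC reagent; cpd preinc 15 min RT; nitrocefin (800 uM stock) to start; A480 q20 s × 4 min; Activity was normalised to no-enzyme and no-compound control wells.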
A number is an active result; n = inactive; u = inconclusive; x = not tested or not shown; [ ] = remark or other dose. Unless noted, calls come from the whole dose curve; as a rule, active = well fitted curve in the direction sought with a large enough effect; inconclusive = small, poorly fitted or top-dose-only effect, or another doubt; inactive = no such curve, though single readings can be large; an effect the other way counts as inactive or inconclusive.

SMILES	FMDV inh	AMA1 RON2 block	Sm TGR block	AmpC inh detg	AmpC no deterg
CCOc1ccc(CN2CCN(C3CCC3)CC2CCO)cc1 (stereo not drawn)	n	n	12.6µM	n	n
CCCCN1C(=O)c2[nH]nc(-c3ccccc3O)c2C1c1ccc(OCc2ccccc2)c(OC)c1 (stereo not drawn)	n	x	n	n	x
COc1cc(OC)cc(C(=O)Nc2cc(NC(=O)c3ccco3)ccc2OC)c1	n	n	n	n	n
CCOc1ccc(OCC)c(S(=O)(=O)N2CCN(c3cccc(C)c3C)CC2)c1	n	x	n	n	x
Cc1ncc2c(c1CNC(=O)/C=C/c1cccs1)CCN(C(=O)c1cc(C(C)C)on1)C2	n	x	x	x	x
CC(=O)Nc1c2c(nn1-c1ccc(C)cc1C)CSC2	x	n	n	n	u
Cc1ccc(-c2cc(-c3ccc(Cl)cc3)c(C#N)c(N)n2)o1	n	n	3.5µM	n	n
Cc1ccc(-c2ccc(CCC(=O)O)n2-c2ccc(C)c(Cl)c2)cc1	n	x	17.8µM	n	x
Cc1nn2c(=O)cc(COC(=O)c3cccc(NC(=O)c4ccc(F)cc4)c3)nc2s1	u	x	n	u	x
CCc1ccc(NC(=O)c2ccc3c(=O)n4c(nc3c2)CCCCC4)cc1	n	n	n	n	n
CCOc1ccccc1NC(=O)Nc1nnc(N2CCCC(C)C2)s1 (stereo not drawn)	n	x	n	n	x
COc1ccccc1C1CN(CCNC(=O)c2cscn2)Cc2ccccc2O1 (stereo not drawn)	n	x	x	x	x
CCOC(=O)/C(=C\c1ccccc1)C(=O)CCN1CCOCC1	17.8µM	n	x	x	x
COCCNC(=S)Nc1ccc2nc(N3CCCC3)cc(C)c2c1	n	n	44.7µM	n	10µM
COc1ccc(Nc2nc3ccccc3c3nnc(C)n23)cc1Cl	n	x	n	n	x
Cc1cc(=O)n(CC(=O)NCCC(C)C)c2c1c(C)nn2C	n	x	n	n	x
COc1ccc(CCNc2oc(COc3ccc(Br)cc3)nc2C#N)cc1OC	32µM	n	n	n	n
CCN(CC)CCCNC(=O)/C=C/C(=O)O	n	n	2.5µM	n	n
CS(=O)(=O)N(CC(=O)NCc1ccco1)Cc1ccc(Cl)cc1	n	n	11.2µM	n	n
O=C1CCCC(O)=C1Sc1ccccc1C(=O)O	n	n	x	n	n
CNc1ccc(Br)cc(C(=O)/C=C/c2ccc3c(c2)OCO3)c1=O	u	u	2.82µM	n	n
O=C(CSc1nnc(-c2cccnc2)o1)c1cc2ccccc2oc1=O	n	n	u	n	n
CN(C(=O)Oc1ccc([N+](=O)[O-])cc1)c1ccccc1	n	n	n	n	n
COCc1cc(C)nc(OCC(=O)N/N=C/c2ccc(-c3cc([N+](=O)[O-])ccc3C)o2)c1C#N	n	n	n	n	n
Cc1c(Cl)cccc1NC(=O)Cn1c(=O)nc(-c2ccccc2)c2ccccc21	10µM	x	n	n	x
SMILES	FMDV inh	AMA1 RON2 block	Sm TGR block	AmpC inh detg	AmpC no deterg
COC(=O)C1=C(C(=O)OC)C(c2cc(Cl)ccc2O)c2sc(=O)[nH]c2S1 (stereo not drawn)	n	n	39.8µM	n	n
CCOc1ccccc1NC(=O)c1ccc([N+](=O)[O-])cc1	x	x	n	n	n
CCOc1cc(/C=N/N=C(/N)c2nonc2N)cc(Br)c1OCc1ccc(Cl)cc1	n	n	n	n	15.8µM
CCOC(=O)N1CCC(=NNS(=O)(=O)c2cccc([N+](=O)[O-])c2)CC1	n	n	28µM	n	n
COCCCNC(=O)c1cc2n(n1)CCCN(Cc1ccc(C)cc1)C2=O	n	x	n	n	x
O=C1c2oc3ccccc3c(=O)c2C(c2ccc(Br)cc2)N1c1ccccn1 (stereo not drawn)	n	x	n	n	x
O=C(NCc1ccc(Cl)cc1)C1(c2cccs2)CCOCC1	n	x	n	n	x
